According to publication PMC5540273 (PLoS ONE, 2017):

Columns and labels:
Settings in all cases: concentration: 1 μM, replicates: in singlicate; n = 1
MRCKB = tested on: T1, MRCKB
T1 construct: gene CDC42BPB

MST1R = tested on: MST1R
MST1 = tested on: T2, MST1
T2 construct: gene STK4

MST2 = tested on: T3, MST2
T3 construct: gene STK3

MST3 = tested on: T4, MST3
T4 construct: gene STK24

MST4 = tested on: MST4
MTOR = tested on: MTOR
MUSK = tested on: MUSK
MYLK2 = tested on: MYLK2
MYLK4 = tested on: MYLK4
MYLK = tested on: MYLK
MYO3A = tested on: MYO3A
MYO3B = tested on: MYO3B
NDR1 = tested on: T5, NDR1
T5 construct: gene STK38

NDR2 = tested on: NDR2
NEK10 = tested on: NEK10
NEK11 = tested on: NEK11
NEK1 = tested on: NEK1
NEK2 = tested on: NEK2
NEK3 = tested on: NEK3
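Also: KINOMEscan kinase panel screen.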

| Structure (SMILES) | %Inh (MRCKB) [%] | %Inh (MST1R) [%] | %Inh (MST1) [%] | %Inh (MST2) [%] | %Inh (MST3) [%] | %Inh (MST4) [%] | %Inh (MTOR) [%] | %Inh (MUSK) [%] | %Inh (MYLK2) [%] | %Inh (MYLK4) [%] | %Inh (MYLK) [%] | %Inh (MYO3A) [%] | %Inh (MYO3B) [%] | %Inh (NDR1) [%] | %Inh (NDR2) [%] | %Inh (NEK10) [%] | %Inh (NEK11) [%] | %Inh (NEK1) [%] | %Inh (NEK2) [%] | %Inh (NEK3) [%] |
| --- | --- | --- | --- | --- | --- | --- | --- | --- | --- | --- | --- | --- | --- | --- | --- | --- | --- | --- | --- | --- |
| Nc1ncnc2c1ncn2-c1cccc2ccccc12 [SKF-97184] | 0 | 6 | 7 | 0 | 0 | 0 | 28 | 0 | 0 | 4 | 0 | 0 | 27 | 29 | 4 | 0 | 27 | 11 | 0 | 31 |
| COc1cc2nccc(Nc3cccc(Oc4ccccc4)c3)c2cc1OC.Cl [GW284543] | 0 | 18 | 1 | 47 | 0 | 0 | 15 | 6 | 0 | 0 | 0 | 0 | 36 | 8 | 0 | 0 | 19 | 0 | 0 | 0 |
| CN(C)c1cc(-c2ccc3c(N)n[nH]c3c2)nc(N)n1 [GSK2219329] | 0 | 18 | 1 | 0 | 5 | 0 | 1 | 0 | 9 | 0 | 0 | 11 | 0 | 17 | 0 | 0 | 0 | 0 | 0 | 0 |
| CCC(=O)c1c(-c2ccccc2)c2cc(Cl)ccc2c(=O)n1Cc1cc(C(=O)NC2CC2)n(C)n1 | 0 | 37 | 12 | 0 | 0 | 0 | 12 | 2 | 0 | 0 | 0 | 4 | 0 | 0 | 0 | 0 | 0 | 10 | 0 | 13 |
| C[C@@H]1CC[C@H](C(=O)NC2CCCCC2)CN1c1cc(-c2ccc3c(N)n[nH]c3c2)nc(N)n1 [GSK2291363] | 15 | 50 | 12 | 0 | 14 | 0 | 18 | 21 | 11 | 23 | 52 | 36 | 0 | 14 | 7 | 29 | 0 | 10 | 0 | 12 |
| COc1cc(OC)cc(-c2cc3cnc(N)nc3nc2NC(=O)NC(C)(C)C)c1 | 0 | 0 | 0 | 1 | 0 | 0 | 58 | 0 | 13 | 11 | 7 | 0 | 0 | 0 | 0 | 0 | 0 | 0 | 3 | 33 |
| Cc1nc(N(C)[C@H]2CN(C(=O)CC#N)CC[C@H]2C)c2cc[nH]c2n1 | 0 | 3 | 0 | 37 | 8 | 0 | 25 | 0 | 0 | 0 | 10 | 0 | 9 | 0 | 13 | 0 | 0 | 0 | 0 | 3 |
| CN1C(=O)C(Nc2cc(Cl)c(O)c(Cl)c2)=C(c2ccc(Cl)cc2)C1=O [SB-404321] | 0 | 0 | 0 | 33 | 0 | 0 | 2 | 0 | 11 | 0 | 0 | 0 | 8 | 0 | 0 | 0 | 0 | 0 | 0 | 16 |
| CCc1nc(-c2cccc(C)c2)c(-c2ccncc2)s1 | 0 | 0 | 0 | 8 | 8 | 0 | 34 | 5 | 5 | 0 | 12 | 4 | 15 | 40 | 0 | 3 | 0 | 0 | 0 | 28 |
| Nc1ncnc2c1ncn2-c1cccc(F)c1 [SKF-97560] | 0 | 0 | 0 | 50 | 0 | 37 | 14 | 0 | 0 | 11 | 38 | 0 | 0 | 15 | 17 | 53 | 38 | 0 | 0 | 25 |
| COc1cc(Nc2ccnc3ccc(C(F)(F)F)cc23)cc(OC)c1OC [GW577382] | 6 | 34 | 13 | 5 | 4 | 0 | 21 | 8 | 4 | 10 | 0 | 12 | 10 | 13 | 1 | 10 | 0 | 0 | 0 | 3 |
| COc1ccc(Nc2nccc(N3CCC(NS(=O)(=O)c4ccc(NC(C)=O)cc4)C3)n2)cc1 (centres unmarked) [GSK1379729] | 15 | 25 | 7 | 0 | 0 | 9 | 43 | 18 | 29 | 1 | 15 | 8 | 2 | 10 | 0 | 0 | 1 | 0 | 8 | 7 |
| COc1cccc(-n2cnc3c(N)ncnc32)c1 [SKF-97416] | 0 | 5 | 0 | 0 | 6 | 28 | 19 | 5 | 6 | 26 | 31 | 8 | 20 | 28 | 12 | 18 | 35 | 0 | 0 | 21 |
| COc1cc2ncn(-c3cc(OCc4ccncc4)c(C(N)=O)s3)c2cc1OC [GSK336313] | 0 | 34 | 0 | 0 | 0 | 0 | 28 | 93.6 | 21 | 36 | 44 | 10 | 0 | 0 | 0 | 0 | 0 | 31 | 10 | 0 |
| CCC(=O)c1c(-c2ccccc2)c2cc(Cl)ccc2c(=O)n1Cc1cc(S(C)(=O)=O)n(CCC(C)(C)O)n1 | 0 | 36 | 21 | 10 | 0 | 0 | 0 | 17 | 5 | 2 | 5 | 0 | 0 | 2 | 1 | 0 | 0 | 0 | 4 | 0 |
| Cc1cc(Nc2nc(-c3cccc(C)n3)nc3ccccc23)ccn1 [GW872411] | 0 | 0 | 0 | 0 | 0 | 0 | 73 | 9 | 0 | 26 | 0 | 0 | 0 | 31 | 22 | 6 | 0 | 0 | 0 | 14 |
| COc1cccc(C2=C(Nc3cccc(C(=O)O)c3)C(=O)NC2=O)c1 [SB-390770] | 18 | 2 | 28 | 25 | 0 | 0 | 29 | 15 | 38 | 0 | 0 | 0 | 8 | 0 | 0 | 40 | 36 | 0 | 0 | 0 |
| CCC(=O)c1c(-c2ccccc2)c2cc(Cl)ccc2c(=O)n1Cc1ccc(C(=O)O)cc1 | 0 | 6 | 0 | 0 | 0 | 0 | 0 | 0 | 0 | 0 | 0 | 0 | 3 | 0 | 0 | 0 | 0 | 0 | 0 | 22 |
| CCCC(=O)Nc1n[nH]c2ncc(-c3cccc4ccccc34)cc12 [SB-642057] | 17 | 18 | 5 | 0 | 6 | 0 | 17 | 11 | 9 | 0 | 28 | 0 | 0 | 13 | 3 | 100 | 0 | 0 | 0 | 28 |
